Assay results taken from the supplement of paper PMC8975748.
Where a name gives a salt, the structure may show the parent alone.

These compounds were tested on Saccharomyces cerevisiae BY4741 SeMeCo community (assay: z-score of subpopulation abundance vs DMSO median, subpopulation auxotrophic for M; higher = larger share of this subpopulation than in DMSO controls). Settings: 10 µM; 24 h; SM minimal medium; subpopulation (auxotrophy): M.
Procedure: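 Fluorescent four-plasmid SeMeCo (self-establishing metabolically cooperating S. cerevisiae BY4741 community; plasmids pH-mRuby2, pL-mWasabi, pU-eCFP, pM-TagRFP657) was grown 24 h in minimal SM medium with each Selleck FDA-approved drug at 10 µM in 384-well plates. Cells were fixed and imaged by high-content confocal microscopy. For each auxotrophic subpopulation (and the prototroph), a z-score gives the deviation from the DMSO vehicle-control population median.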

SMILES | z-score of subpopulation abundance
CC(C)=CCOc1c2occc2cc2ccc(=O)oc12 [Imperatorin] | 1.13
Cc1cc(O)ccc1Cl [Chlorocresol] | 1.26
Oc1cc(Cl)ccc1Oc1ccc(Cl)cc1Cl [Triclosan] | -4.35
COC(=O)C1=CCCN(C)C1 [Arecoline HBr] | 0.3
CCC1=C[C@H]2CN3CCc4c([nH]c5ccccc45)[C@](C(=O)OC)(C2)[C@H]13 [Catharanthine] | -0.42
COc1ccc(C(CN(C)C)C2(O)CCCCC2)cc1 (centres undefined) [Venlafaxine HCl] | 0.68
C=C(C)[C@H]1Cc2c(ccc3c2O[C@@H]2COc4cc(OC)c(OC)cc4[C@@H]2C3=O)O1 [Rotenone (Barbasco)] | 0.37
Nc1ccncc1 [4-Aminopyridine] | 0.04
COc1ccc(C(CN(C)C)C2(O)CCCCC2)cc1 (centres undefined) [Venlafaxine] | -0.73
C[N+]12CCC(CC1)C(OC(=O)C(O)(c1ccccc1)c1ccccc1)C2 (centres undefined) [Clidinium Bromide] | -0.85
O=c1[nH]c2ccccc2n1CCCN1CCC(n2c(=O)[nH]c3cc(Cl)ccc32)CC1 [Domperidone] | 0.22
C=C[C@H]1CN2CC[C@H]1C[C@H]2[C@H](O)c1ccnc2ccccc12 [Cinchonidine] | 0.23
NCCc1c[nH]c2ccc(O)cc12 [Serotonin HCl] | 0.15
NCC(O)c1ccc(O)cc1 (racemic) [(+,-)-Octopamine HCl] | 0.19
O=C(O[C@H]1C[C@H]2CC[C@@H](C1)[N+]21CCCC1)C(O)(c1ccccc1)c1ccccc1 [Trospium chloride] | 0.12
CCN(CC)CCOC(=O)C(O)(c1ccccc1)c1ccccc1 [Benactyzine hydrochloride] | -1.19
C[C@@H]1CC[C@H]2[C@@H](C)C(=O)O[C@@H]3O[C@@]4(C)CC[C@@H]1[C@]32OO4 [Artemisinin] | -4.51

SMILES | z-score of subpopulation abundance
C[N+]1(C)[C@@H]2C[C@@H](OC(=O)[C@H](CO)c3ccccc3)C[C@H]1[C@@H]1O[C@@H]12 [Methscopolamine] | -0.33
CN(C)C(=O)Oc1cccc([N+](C)(C)C)c1 [Neostigmine Bromide] | 0.29
NC(=O)CN1CCCC1=O [Piracetam] | 1.48
CC(=O)O[C@H]1C[C@@H]2CC[C@@H]3[C@H](CC[C@@]4(C)[C@H]3C[C@H]([N+]3(C)CCCCC3)[C@@H]4OC(C)=O)[C@@]2(C)C[C@@H]1[N+]1(C)CCCCC1 [Pancuronium dibromide] | -1.46
CC(=O)OCC1=C(C(=O)O)N2C(=O)C(N)C2SC1 (centres undefined) [7-Aminocephalosporanic acid] | -0.97
CCCCCCCCCCCCCCCC[n+]1ccccc1 [Cetylpyridinium Chloride] | -6.34
CCN(C)C(=O)Oc1cccc([C@H](C)N(C)C)c1 [Rivastigmine Tartrate] | -0.28
O=c1cccc2n1C[C@@H]1CNC[C@H]2C1 [Cytisine] | -0.43
CCOC(=O)Nc1ccc(NCc2ccc(F)cc2)cc1N [Retigabine 2HCl] | 0.27
CN(C)[C@@H]1C(=O)C(C(N)=O)=C(O)[C@@]2(O)C(=O)C3=C(O)c4c(O)ccc(Cl)c4[C@@](C)(O)[C@H]3C[C@@H]12 [Chlortetracycline HCl] | 0.04
O=C(O[C@H]1C[N+]2(CCCOc3ccccc3)CCC1CC2)C(O)(c1cccs1)c1cccs1 [Aclidinium Bromide] | 0.23
CN(C)[C@@H]1C(=O)C(C(N)=O)=C(O)[C@@]2(O)C(=O)C3=C(O)c4c(O)cccc4[C@@](C)(O)[C@H]3[C@H](O)[C@@H]12 [Oxytetracycline Dihydrate] | -1.02
CN1C(=O)COc2c(C(=O)NC3CN4CCC3CC4)cc(Cl)cc21 (centres undefined) [Azasetron HCl] | 1.59
CCCN1C[C@H](CSC)C[C@@H]2c3cccc4[nH]cc(c34)C[C@H]21 [Pergolide Mesylate] | -0.05
CC1(C)SC2C(N)C(=O)N2C1C(=O)O (centres undefined) [6-Aminopenicillanic acid] | 0.22
C[CH2][Hg][S]c1ccccc1C(=O)[O-].[Na+] [Thimerosal] | -0.95
CCOC(=O)Nc1ccc(NCc2ccc(F)cc2)cc1N [Retigabine] | 0.51
